Laboratory results taken from PubChem BioAssay AID651918 (Vanderbilt Specialized Chemistry Center, 2012).
Active and inactive are the calls of the source. No rule for the calls is given here.

Target: Histone deacetylase 1 (Homo sapiens) (UniProt Q13547)
Experiment: HDAC1 enzyme inhibition, profiling panel, selectivity assay for E-cadherin restoration project, biochemical, HDAC isoform panel (AID 651918)
Settings: recombinant HDAC1, fluorogenic peptide substrate deacetylation; series mostly up to 10 µM

Sequence of Histone deacetylase 1 (Homo sapiens) (Q13547 whole entry, looked up, canonical isoform): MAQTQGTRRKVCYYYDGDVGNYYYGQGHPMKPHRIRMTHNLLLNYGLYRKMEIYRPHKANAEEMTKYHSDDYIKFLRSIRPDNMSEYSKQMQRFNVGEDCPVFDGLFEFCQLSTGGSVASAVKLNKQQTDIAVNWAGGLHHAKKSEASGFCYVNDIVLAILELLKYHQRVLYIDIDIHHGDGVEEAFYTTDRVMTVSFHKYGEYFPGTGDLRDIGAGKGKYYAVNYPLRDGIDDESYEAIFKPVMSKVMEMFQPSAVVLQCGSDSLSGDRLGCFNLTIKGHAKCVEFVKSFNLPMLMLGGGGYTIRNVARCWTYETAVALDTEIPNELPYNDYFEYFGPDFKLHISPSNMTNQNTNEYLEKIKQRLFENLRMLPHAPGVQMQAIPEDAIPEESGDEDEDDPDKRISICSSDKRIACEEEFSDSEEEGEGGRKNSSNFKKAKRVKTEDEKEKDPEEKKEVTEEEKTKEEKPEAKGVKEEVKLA

O=C(NCCCNC(=O)c1ccc[nH]c1=O)c1cc(-c2ccccc2)on1
outcome: inactive
